Sampled rows, rich in hits. Any-hit rate of the full collection: about 0.97%.
MmCpn inh: M. maripaludis TRiC chaperonin inhibition; purified Mm-Cpn ATPase, ADP Transcreener TR-FRET; AID 504842; Potency, µM (doses to about 76.9 µM), without a hit: top-dose activity, negative = inhibition, usual class: inhibitors; hit rate 0.031% among 330,000; also: potency is read from the fitted curve at half-maximal effect; % is scaled to controls: 0 for no effect and ±100 for the full control effect; nearly all actives have a fitted effect of over 80% in size
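ATP (10 uM final) was added to archaeal chaperonin (25 nM final) after 10 min exposure to test compound at 37°C; after 30 min further incubation, ADP was detected by competitive TR-FRET.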
MBNL1-CUG inh: MBNL1-poly(CUG) RNA binding inhibition; Q9NR56; TR-FRET MBNL1-His/biotin-(CUG)12 binding, 665/545 ratio; Potency, µM (top dose mostly 57.5 µM), without a hit: at the highest dose activity change, negative = inhibition, usual class: inhibitors; hit rate 0.036% among 280,000; AID 2675; active = well fitted inhibition curve with a large enough effect in the signal ratio, with a control signal flat, not every such curve was filed as active; inconclusive = small, poorly fitted or top-dose-only effect, or effect the other way, or a change in a side signal; inactive = no such curve, though single readings can be large or run the other way; the % refers to the signal ratio; also: potency is read from the fitted curve at half-maximal effect; % is scaled to controls: 0 for no effect and ±100 for the full control effect
Target sequence (Q9NR56 whole entry, looked up): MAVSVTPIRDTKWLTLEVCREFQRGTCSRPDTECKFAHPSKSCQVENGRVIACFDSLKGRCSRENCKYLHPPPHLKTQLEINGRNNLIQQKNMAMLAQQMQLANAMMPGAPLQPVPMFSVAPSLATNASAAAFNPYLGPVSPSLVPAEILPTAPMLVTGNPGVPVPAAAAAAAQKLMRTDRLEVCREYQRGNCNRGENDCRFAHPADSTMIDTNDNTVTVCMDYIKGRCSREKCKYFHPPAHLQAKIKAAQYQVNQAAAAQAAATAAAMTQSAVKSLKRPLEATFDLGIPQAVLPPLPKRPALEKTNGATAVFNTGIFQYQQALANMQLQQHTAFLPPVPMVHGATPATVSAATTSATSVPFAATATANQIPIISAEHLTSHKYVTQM
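Compound titration spanned 92 nM–58 uM against the MBNL1-His/biotin-(CUG)12 complex. After 60 min at room temperature with 5 nM streptavidin-XL665 and 0.055 ng/ul terbium anti-His, ratiometric 665/545 nm emission (Ex 340 nm) normalized to controls.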
Epigenetic derep: epigenetic control regulation, reporter derepression. murine LDR cells, GFP reporter derepression, 30 h. Potency, µM (series often up to 53.9 µM), without a hit: at the top dose GFP activation, usual class: activators. hit rate 0.2% among 280,000; also: potency is read from the fitted curve at half-maximal effect; % of control where 0% means no effect; nearly all actives have a fitted effect of over 60% in size
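GFP-positive cell count by laser-scanning cytometry (objects 20–120 um) after 30 h, 37 C compound exposure of murine LDR cells; reporter is CMV-GFP integrated at a silenced locus, inducible by HDAC or DNMT inhibitors.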
uPA generation: blocks generation of uPA at the cell surface. AID 540303. hit rate 0.31% among 330,000. Potency, µM (series often up to 38.3 µM), inactives show at the top dose activity change, negative = inhibition, usual class: inhibitors. cell surface uPA generation assay, qHTS; active = well fitted inhibition curve with a large enough effect; inconclusive = small, poorly fitted or top-dose-only effect; inactive = no such curve, though single readings can be large or run the other way; tested in mouse RAW 264.7 cells; also: potency is read from the fitted curve at half-maximal effect; % is scaled to controls: 0 for no effect and ±100 for the full control effect; nearly all actives have a fitted effect of over 55% in size
CCT modulator: modulators of cytosolic chaperonin (CCT/TRiC) activity; AID 651819; purified chaperonin ATPase assay, HTRF ADP detection, 30 min; activity change, % (test concentration not listed), hits read low; hit rate 0.3% among 360,000; in the data active = activity change below about -30%; also: % is scaled to controls: 0 for no effect and ±100 for the full control effect
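First, chaperonin was dispensed at 40 nM or 20 nM final depending on batch activity. Next, compounds were pinned at 76 uM and ATP added at 10 uM. After 30 min at 37 °C, ADP detection reagents ran 30 min at ambient temperature.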
pAkt inh: inhibitors of Akt phosphorylation; Neuro2A IGF-stimulated pAkt S473 HTRF, 20 min; active compounds read low; hit rate 0.32% among 360,000; AID 651550; activity change, % for hits at 50 µM; in the data active = activity change below about -80%; inconclusive = mostly about -51% to -80%; also: % is scaled to controls: 0 for no effect and ±100 for the full control effect
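Neuro2A cells in DMEM with 0.5% FBS, overnight at 37 deg C, given compound at single 50 µM final, then IGF (6 nM final) for 20 min at 37 deg C. Lysed; phospho-Akt Ser473 by HTRF after 24 h, 665/615 ratio.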
Starred values were filed as active, the others as inactive; i = inactive; ? = inconclusive; / = not tested or not shown; [ ] = remark or other dose. Unless noted, calls follow the shape of the dose curve; as a rule, active = well fitted curve in the direction sought with a large enough effect; inconclusive = small, poorly fitted or top-dose-only effect, or another doubt; inactive = no such curve, though single readings can be large; an effect the other way counts as inactive or inconclusive.

SMILES	MmCpn inh	MBNL1-CUG inh	Epigenetic derep	uPA generation	CCT modulator	pAkt inh
Cc1ccc(NS(=O)(=O)c2cc([N+](=O)[O-])ccc2N/N=C/c2sc(N3CCOCC3)nc2-c2ccccc2)c(C)c1	0%	1%	32µM*	21%	-1	i
CN1CCN(c2cc(N3CCN(C(=O)c4ccco4)CC3)c3c4c(onc24)-c2ccccc2C3=O)CC1	-10%	?	/	-7%	-1	i
COC(=O)NC(c1cccc(F)c1)[C@@]1(C(=O)OC)CCCC1=O (stereo not given in full)	/	/	1%[10.1 µM]	/	/	/
CC(=O)c1ccc(OCCCC(=O)Nc2ccc(Cl)c(S(=O)(=O)N3CCOCC3)c2)cc1	/	/	/	?	-4	i
Nc1nc2ccccc2n1C(=O)c1ccc(F)cc1	2%	-1%	3%	-14%	0	i
O=C(O)COc1ccc(S(=O)(=O)c2ccc(OCC(=O)O)cc2)cc1	2%	-7%	0%	0%	1	/
CCN(CC)S(=O)(=O)c1ccc(N2CCOCC2)c(NC(=O)c2cccc3c(=O)c(C)c(-c4ccccc4)oc23)c1	/	/	/	4.5µM*	0	i
Cc1ccc(NC(=O)c2ccc(Br)cc2)c(C(=O)c2ccccc2)c1	/	/	-2%	/	/	/
O=C(N/N=C/c1ccc([N+](=O)[O-])o1)c1cc2ccccc2o1	0%	?	0%	2.5µM*	-1	i
COCCn1c(=S)[nH]c2ncccc2c1=O	-1%	1%	-1%	-5%	-2	-109%*
CC(C)CN(C(=O)CN1C(=O)NC2(CCc3ccccc32)C1=O)C1CCS(=O)(=O)C1 (stereo not given)	-1%	/	/	10%	0	i
CN(CC(=O)N(C)CC(=O)Nc1c(Cl)cccc1Cl)Cc1ccccc1F	2%	/	/	3%	-3	i
CCOC(=O)CSC1=C(C#N)C(c2ccccc2F)C(C(C)=O)=C(C)N1 (stereo not given)	1%	9%	-1%	6%	-3	/
O=C(Nc1nc2ccccc2s1)NC1CCCCC1	3%	-16%	-2%	7.9µM*	-1	i
COC(C/C=C/[C@H](O)[C@@H](C)OCc1ccccc1)OC	/	/	/	4%	-2	i
CCOC(=O)c1c(S(=O)(=O)N2CCC(C(=O)N3CCN(c4cccc(C)c4C)CC3)CC2)c(C)n(C)c1C	/	/	1%	/	/	/
COC(=O)CNC(c1ccccc1)c1cc(Br)ccc1NC(=O)c1ccccc1 (stereo not given)	/	/	-1%	/	/	/
CCc1ccc(Nc2nnc(-c3cc4cc(OC)ccc4oc3=O)s2)cc1	/	/	16µM*	/	/	/
CCn1c(SCC(=O)N2CCN(c3ccccc3)CC2)nnc1-c1c[nH]c2ccccc12	0%	?	-1%	7.9µM*	-1	i
CC(C)Cn1c(C(C)C)nc([N+](=O)[O-])c1Sc1ccc(Cl)cn1	1%	17%	1%	-4%	0	i
CCCNC(=O)Cn1c(=O)/c(=C\c2ccc(-c3ccc([N+](=O)[O-])cc3)o2)s/c1=C\C(=O)C(C)(C)C	-2%	/	0.2µM*	13%	0	i
CC(C)c1ccccc1OCCCCCN1CCOCC1	/	/	/	1%	0	i
Cc1ccc(C2=N/C(=C\c3ccc(F)cc3)C(=O)N2)cc1	-1%	/	/	10%	-44*	i
Cc1ccccc1NS(=O)(=O)c1ccc2[nH]cc(C(=O)NC(C)c3ccccc3)c(=O)c2c1 (stereo not given)	/	/	-1%	/	/	/
O=C(N/N=C/c1cccnc1)c1ccc([N+](=O)[O-])cc1Cl	2%	?	-1%	0%	0	-83%*
SMILES	MmCpn inh	MBNL1-CUG inh	Epigenetic derep	uPA generation	CCT modulator	pAkt inh
COC(C/C=C/C(=O)COCc1ccccc1)OC	-3%	0%	?	7.1µM*	-1	i
CC(C)OCC(O)CN1CCNCC1 (stereo not given)	0%	0%	1%	2%	-2	-115%*
CCOC(=O)N1CCN(CC(=O)Nc2sccc2C#N)CC1	-4%	1%	0%	11µM*	1	i
Cc1onc(-c2ccccc2)c1C(=O)O/N=C(\N)c1ccc([N+](=O)[O-])o1	3%	?	-1%	4.5µM*	-1	i
CCCc1cc(CN(C)C(=O)CC2C(=O)NCCN2Cc2ccccc2C)[nH]n1 (stereo not given)	1%	0%	/	-7%	2	i
COc1ccc(CNC(=O)Nc2ccc3c(c2)N(C)C(=O)c2ccccc2S3)cc1	/	/	-6%	/	/	/
O=C(Nc1cccc(OCc2cc(=O)n3c4c(sc3n2)CCCC4)c1)c1ccc(F)cc1	/	/	25µM*	/	/	/
Cc1nnc(N2C(=O)c3cccc4c([N+](=O)[O-])ccc(c34)C2=O)s1	1%	?	/	10µM*	-2	i
CCOC(=O)N1CCC(NC(=O)CCS(=O)(=O)c2ccc3c(c2)CCN3C(=O)CC)CC1	-1%	2%	0%	-3%	-2	i
O=C(NCC(=O)N1CCCC1)c1ccc(Br)o1	-1%	-5%	/	2%	1	i
Oc1ccc2ccccc2c1CNc1ccccc1	/	/	/	1%	-4	i
Cc1cc2ccccc2n1CCNC(=O)c1ccc(S(=O)(=O)N2CCOCC2)cc1	32µM*	?	-1%	5%	-5	i
CCOc1ccc(/C=C/c2c([N+](=O)[O-])c(=O)n(C)c(=O)n2C)cc1	3%	?	-3%	-19%	-1	i
Cc1ccc(-c2nnn(CC(=O)N(CCN3CCOCC3)C(C(=O)NC(C)(C)C)c3ccco3)n2)cc1 (stereo not given)	-2%	2%	0%	0%	-63*	i
CCCCN(Cc1cc2cc(OC)ccc2[nH]c1=O)C(=O)c1ccco1	3%	-3%	-1%	0%	1	-93%*
CCn1cc(/C=C/C(=O)NCc2c(C)nn(C)c2C)cn1	0%	0%	-1%	3%	1	-107%*
COc1ccc2c(c1)CC(C(=O)NCCN1CCN(c3cccc(C)c3C)CC1)CO2 (stereo not given)	/	/	2%	/	/	/
COc1ccc(/C=C2/SC(=O)N(CCNC(=O)C3COc4ccccc4O3)C2=O)cc1 (stereo not given)	1%	10%	0%	0%	3	i
NS(=O)(=O)c1ccc(CNC(=O)c2cc(-c3cccnc3)nc3ccc(Cl)cc23)cc1	-2%	27%	/	-3%	-1	i
O=C(Nc1ccccc1)c1cc2c(=O)c3ccccc3oc2nc1C(F)(F)F	-3%	23%	-1%	2%	-1	-94%*
O=C(COC(=O)Cn1cnc2ccccc21)Nc1ccc2c(c1)C(=O)c1ccccc1C2=O	-2%	/	-2%	11µM*	-10	i
Cc1cc(C(=O)OCc2nnc(-c3ccccc3)o2)c(C)n1-c1ccccc1	0%	2%	-4%	10%	-127*	i
COc1cc(-n2c(C)nc3cc(C(=O)N4CCOCC4)ccc32)cc(OC)c1OC	-3%	-2%	1%	8%	0	-114%*
CC(=O)NC(=S)Nc1sc2c(c1C#N)CCCCC2	2%	-8%	-1%	-10%	-31*	i

High-throughput results as filed in PubChem BioAssay.
